Data published in the supplement of paper PMC11417369.
Over roughly 25,000 sequences, “ln(normalized median fluorescence intensity)” has its median near 6.7; the highest 2% begin near 10. What follows is part of a selection rich in the highest values, with near analogues and random picks from the rest.

Tested on: PfHDP1 homeodomain (GST-tagged)
Test: gcPBM binding intensity (ln(normalized median fluorescence intensity)); higher = stronger DNA binding
Procedure, shortened: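 The binding buffer was 1× PBS containing 1% milk, 0.2 mg/ml BSA, 0.5% salmon testes DNA and 0.03% Triton X-100. In it, GST-tagged P. falciparum DNA-binding domains expressed in E. coli were applied for 1 h to an Agilent 4 × 180k array of primer-extended double-stranded 36-bp intergenic genomic probes plus negative controls. Binding intensity, read with Alexa488 anti-GST antibody and a 488 nm scan, is the highest Masliner-normalised natural-log median intensity across replicate spots of either probe orientation.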

Sequence	gcPBM binding intensity (ln)
ATATATATTTATATATATATATATATATATATGTAT [GTGCAC_negctrl_site220]	7.92
TGTTATTACTTTATATCATCTTAAAATAAGCATATT [CACACA_negctrl_site1501]	6.26
TATATGAAAATGTTCATACACACATAAAAAAAAAAA [CACACA_site3237]	6.41
ATATTAAGTTTTATTACACACTCTCAATTTTTATTT [CACACA_site4206]	6.63
TATAAAGATATAAATGCACACGTATTAAAAAAAAAA [CACACA_site8223]	8.22
ATATATAATTTTTACACACGCAATAAATATATATAT [CACACA_site4283]	7.7
CTTATGTGCATACCTACACACTTACCTATATTTATA [CACACA_site7411]	9.67
ATGTCAAATTTTTGTGCACACATATATAGTTATTAT [CACACA_site2242]	11.4
ATATATATAACAAAAGTGCATTAAGGGGATGCTATA	8.66
TTTTGTTTAGTGTATTGTACAATATATCTTTATTTT [XGTACX_site5163]	6.52
TTTAAAAATAAAAGTACACACATAAACATATTGCAC [CACACA_site6784]	7.47
TAAAAAATAAATATATGTACATATTTATTTTTTTTT [XGTACX_site850]	6.19
GTAAAATTTCGGATTTGTACACATGGCTATGAAAAA [XGTACX_site939]	6.57
ATAATTTCATAATACGTGCACATAATATATAAAAAA	10.9
AAAAAAATGAAACACACACACACATATATATATATA [CACACA_site1043]	9.32
CAAGCTATGTATTCTACACACACATACACCCATATA [CACACA_site9133]	7.22
TTTTTTTTTTATTTTGCACACTTCTAATTTAGTTCT [CACACA_site5828]	10.7
TCATAACAACTTTGTGTGCACATAAAACATGTATAT	11
AATATATATATGTGTACACATCCAAAATAGGCATAC [CACACA_site5705]	7.59
ATAAAAATATAAACATGTACATAAAAATCTATATAT [XGTACX_site405]	6.72

Sequence	gcPBM binding intensity (ln)
TATATTAAAAAAAAATGTACACATATATATATATAT [XGTACX_site4524]	9.21
TTTTTAAAATTTTTAAAAATATTATGTTAAATATAT [CACACA_negctrl_site415]	6.29
TAATATAATATATGCACACAAATATGTATATATGTG [CACACA_site2134]	9.77
AAATAATATAAATACACACACACATATATAAATACA [CACACA_site4465]	7.06
TATATCTCATAGTATACACACACACCCACCCACATA [CACACA_site8513]	7.7
AAAGGATTTATACTAGTGCAAAAATATAAAAATATA	9.12
AATTAATGGCTAAAGGTGCACAATATATATATTACA	9.84
TTTTTAATTTATTGTGTGCACACAACTATGAGTTTT	10.3
TATCATATATAAAGAGGTACGTAAGAATAGAAAATT [XGTACX_site798]	7.27
TATTAATGCAAATGTTATATGTGCATACATAAATGT [CACACA_negctrl_site790]	10.9
GAAATGTGATAATATACACACACGCATATATATATA [CACACA_site4332]	8.82
TTCTTTTTTTTTAAAACAAACAAACAAACAAACAAA [CACACA_negctrl_site832]	6.6
ATATATATATATATTGCACACATATAAATATATATA [CACACA_site8167]	10.9
ATATATTATATAATATGTACATAATAAAATTTAAAT [XGTACX_site1900]	6.79
TGTAGACTACATAGTAGTACATAATATATACATATA [XGTACX_site367]	6.21
AATGTAGAAATGGGTGCACACACATATATAATATAT [CACACA_site8799]	10.2
ATATTTTATTATATAGGTACACATAATTTCATGTAA [XGTACX_site415]	6.34
TATAATATTTGGTGCACACAAATTAACAACTGTTTA [CACACA_site3742]	10.8
TTTTATGATAATTTTGCACACACTTAGGAAAAATTA [CACACA_site1556]	10.4
GACAAATAATAAAAGGTGCATTATACTTAACAAAAA [GTGCAC_site9624]	9.69

Sequence	gcPBM binding intensity (ln)
AGAAAGAAGATATATACACACAAAAAAAGATATATA [CACACA_site6779]	6.75
TATTATAATATATTTGTGCACATAATACCTCCGCTA [GTGCAC_site9570]	10.9
AAACAAATGTATATGTGTACTTATTTTTTTGTATGT [XGTACX_site7134]	6.17
ATATATATATATATTACACACTTTTTCTTTTTTTTT [CACACA_site2780]	9.01
ATATATATATATAATGCACACATTATAAATTATGTA [CACACA_site5802]	10.6
AATCTAATATAATGCACACATAAAAAAAAAATCAAA [CACACA_site2714]	10.2
ATTTTTGTAATTATTTGTACACATTTATTTATGTGT [XGTACX_site1864]	6.76
ATTTATATGAAAATATGTACTTATATAAATTTATTT [XGTACX_site53]	6.23
ATAATTATTAAGAGAACATGCAAAATATATATGTTT [TGCATGCA_site503]	6.68
TTTCCCTACCAAAAATGTACTTATAAGCGTTTTTAT [XGTACX_site739]	6.5
GTATCAATAAAAAACAGTACATATATAATATATTTA [XGTACX_site1083]	6.24
AAAAATAAAGGGTGTGCACACAAAAATATATATATA [CACACA_site1727]	10.7
TCTTATTAAAATATTTATATAGGTAATCACAATATT [GTGCAC_negctrl_site568]	6.37
CATATATATCGTAATGCACACATGTAATTTCATAAT [CACACA_site811]	10.7
CATCCACATATATGTACACACATATATATATATATA [CACACA_site2964]	9.46
AATATATATGGACATGCATGGACATAATAATCTATT [TGCATGCA_site838]	6.47
TAATATAATCTGAGTGCACACAAATAAATAAACATA [CACACA_site8032]	11.2
TAACTTCAAAAATCTTGTACATAAATATATAAAACA [XGTACX_site8574]	6.29
